# Reference: PubChem BioAssay (Tox21)
# Several values for one entry are separate records, joined by “and”; a condition that tells them apart may be missing. Identical values can stand only once. Unmarked numbers belong to inactive results. Entries that show only a call come without a potency. Activity calls are given as the source filed them. Unless noted, the call rests on the fitted dose curve.
# Assays:
# [1] = qHTS assay for small molecule agonists of the p53 signaling pathway (AID 651631); further: nearly all actives have a fitted effect of over 15% in size
# Method in brief: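 HCT-116 cells carrying a stable p53 response element–beta-lactamase reporter were plated, rested 5 h at 37 °C, then exposed to compound in DMSO for 16 h at 37 °C; reporter activity was read as FRET substrate fluorescence after 2 h at room temperature.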
# [2] = biological target: Glucocorticoid receptor (Homo sapiens) (UniProt P04150); experiment: qHTS assay to identify small molecule antagonists of the glucocorticoid receptor (GR) signaling pathway (AID 720692; active means well fitted inhibition curve with a large enough effect in the signal ratio in the repeat runs, not every such curve was filed as active; inconclusive means weak or mixed curves, or effect the other way; inactive means no such curve, though single readings can be large or run the other way; the % refers to the signal ratio)
# Method in brief: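 Dexamethasone (5 nM final) stimulated a stably integrated GRE-beta-lactamase reporter in HeLa cells during 18 h co-incubation with compounds; signal was quantified as fluorescence intensity of B/G FRET substrate after 2 h.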
# [3] = biological target: Estrogen receptor (Homo sapiens) (UniProt P03372); experiment: qHTS assay to identify small molecule antagonists of the estrogen receptor alpha (ER-alpha) signaling pathway (AID 743069; active means well fitted curve in the direction sought with a large enough effect in the signal ratio in the repeat runs, not every such curve was filed as active; inconclusive means weak or mixed curves, or effect the other way; inactive means no such curve, though single readings can be large or run the other way; the % refers to the signal ratio)
# Method in brief: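 Estradiol-stimulated ER-alpha-UAS-bla HEK293 cells, 18 hr compound exposure at 37C. LiveBLAzer B/G substrate, 2 hr RT, fluorescence read.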
# [4] = biological target: Androgen receptor (Homo sapiens) (UniProt P10275); experiment: qHTS assay to identify small molecule agonists of the androgen receptor (AR) signaling pathway (AID 743036; active means well fitted activation curve with a large enough effect in the signal ratio in the repeat runs, with a control signal flat, not every such curve was filed as active; inconclusive means weak or mixed curves, or effect the other way; inactive means no such curve, though single readings can be large or run the other way; the % refers to the signal ratio)
# Method in brief: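 HEK293 cells stably carrying a UAS-driven beta-lactamase reporter (GeneBLAzer AR-UAS-bla-GripTite) were plated at 2,000 cells/well, rested 4 h at 37C, then exposed to compounds in DMSO for 16 h. LiveBLAzer B/G FRET substrate was added for 2 h at room temperature; fluorescence read.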
# [5] = biological target: Androgen receptor (Homo sapiens) (UniProt P10275); experiment: qHTS assay to identify small molecule antagonists of the androgen receptor (AR) signaling pathway using the MDA cell line (AID 743042; active means well fitted curve in the direction sought with a large enough effect in the repeat runs; inconclusive means weak or mixed curves; inactive means no such curve, though single readings can be large; an effect the other way counts as inactive or inconclusive; further: nearly all actives have a fitted effect of over 55% in size)
# Method in brief: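 MDA-kb2 cells (human breast carcinoma, stably carrying an MMTV-luciferase reporter responsive to AR and GR) were plated at 3,000 cells/well and preincubated 5 hr at 37C, then given compound plus R1881 agonist for 16 h. ONE-Glo luminescence was read.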
# [6] = biological target: Androgen receptor (Homo sapiens) (UniProt P10275); experiment: qHTS assay to identify small molecule antagonists of the androgen receptor (AR) signaling pathway (AID 743035; active means well fitted inhibition curve with a large enough effect in the signal ratio in the repeat runs, not every such curve was filed as active; inconclusive means weak or mixed curves, or effect the other way; inactive means no such curve, though single readings can be large or run the other way; the % refers to the signal ratio)
# Method in brief: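 Using qHTS, AR-UAS-bla GripTite HEK293 cells received compound, then R1881, and were cultured 16 h at 37C/5% CO2 before a 2 h room-temperature LiveBLAzer B/G FRET substrate step and fluorescence measurement.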
# [7] = biological target: Androgen receptor (Homo sapiens) (UniProt P10275); experiment: qHTS assay to identify small molecule agonists of the androgen receptor (AR) signaling pathway using the MDA cell line (AID 743040; active means well fitted curve in the direction sought with a large enough effect in the repeat runs; inconclusive means weak or mixed curves; inactive means no such curve, though single readings can be large; an effect the other way counts as inactive or inconclusive; further: nearly all actives have a fitted effect of over 20% in size)
# Method in brief: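 Luminescence from ONE-Glo, read after 30 min at room temperature, reflects MMTV-driven luciferase in MDA-kb2 cells (AR- and GR-responsive). Treatment lasted 16 h at 37C, 0% CO2.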
# Potency means the concentration at half of the fitted maximal effect.
# Chain of Glucocorticoid receptor (Homo sapiens) (P04150 whole entry, looked up): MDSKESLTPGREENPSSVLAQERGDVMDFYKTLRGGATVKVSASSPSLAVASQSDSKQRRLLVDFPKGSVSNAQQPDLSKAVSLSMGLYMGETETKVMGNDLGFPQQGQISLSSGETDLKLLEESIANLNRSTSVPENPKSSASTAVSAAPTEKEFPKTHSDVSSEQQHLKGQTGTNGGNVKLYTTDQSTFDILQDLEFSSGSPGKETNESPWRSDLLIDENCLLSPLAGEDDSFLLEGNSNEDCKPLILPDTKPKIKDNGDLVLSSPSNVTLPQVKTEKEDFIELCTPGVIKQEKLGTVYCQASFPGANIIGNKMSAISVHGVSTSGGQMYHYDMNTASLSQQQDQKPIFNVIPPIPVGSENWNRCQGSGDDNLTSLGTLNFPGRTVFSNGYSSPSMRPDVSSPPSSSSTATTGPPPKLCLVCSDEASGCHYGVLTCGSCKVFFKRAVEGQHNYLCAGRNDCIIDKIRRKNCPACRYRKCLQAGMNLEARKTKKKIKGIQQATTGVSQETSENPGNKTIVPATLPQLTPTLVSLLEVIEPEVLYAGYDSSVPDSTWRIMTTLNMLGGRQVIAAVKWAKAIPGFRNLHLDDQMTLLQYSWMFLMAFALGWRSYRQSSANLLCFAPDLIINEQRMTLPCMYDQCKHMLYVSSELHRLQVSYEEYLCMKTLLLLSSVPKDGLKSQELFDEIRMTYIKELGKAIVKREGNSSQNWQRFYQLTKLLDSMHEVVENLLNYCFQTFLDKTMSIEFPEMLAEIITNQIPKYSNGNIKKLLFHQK
# Chain of Estrogen receptor (Homo sapiens) (P03372 whole entry, looked up): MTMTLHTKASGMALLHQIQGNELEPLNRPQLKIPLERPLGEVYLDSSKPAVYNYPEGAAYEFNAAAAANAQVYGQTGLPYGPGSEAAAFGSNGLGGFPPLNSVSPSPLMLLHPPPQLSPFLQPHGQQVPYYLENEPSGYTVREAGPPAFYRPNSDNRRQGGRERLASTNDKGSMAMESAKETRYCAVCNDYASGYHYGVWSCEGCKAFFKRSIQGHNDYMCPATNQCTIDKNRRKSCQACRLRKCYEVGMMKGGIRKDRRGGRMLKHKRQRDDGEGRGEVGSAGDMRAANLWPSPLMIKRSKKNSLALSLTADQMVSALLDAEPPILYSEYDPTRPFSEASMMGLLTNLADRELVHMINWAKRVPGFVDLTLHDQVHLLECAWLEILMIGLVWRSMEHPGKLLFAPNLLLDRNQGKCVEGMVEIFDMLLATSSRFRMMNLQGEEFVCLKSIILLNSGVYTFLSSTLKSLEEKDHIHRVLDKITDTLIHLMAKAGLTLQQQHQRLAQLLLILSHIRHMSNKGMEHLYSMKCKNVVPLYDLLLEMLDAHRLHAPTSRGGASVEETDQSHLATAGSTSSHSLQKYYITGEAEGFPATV
# Chain of Androgen receptor (Homo sapiens) (P10275 whole entry, looked up): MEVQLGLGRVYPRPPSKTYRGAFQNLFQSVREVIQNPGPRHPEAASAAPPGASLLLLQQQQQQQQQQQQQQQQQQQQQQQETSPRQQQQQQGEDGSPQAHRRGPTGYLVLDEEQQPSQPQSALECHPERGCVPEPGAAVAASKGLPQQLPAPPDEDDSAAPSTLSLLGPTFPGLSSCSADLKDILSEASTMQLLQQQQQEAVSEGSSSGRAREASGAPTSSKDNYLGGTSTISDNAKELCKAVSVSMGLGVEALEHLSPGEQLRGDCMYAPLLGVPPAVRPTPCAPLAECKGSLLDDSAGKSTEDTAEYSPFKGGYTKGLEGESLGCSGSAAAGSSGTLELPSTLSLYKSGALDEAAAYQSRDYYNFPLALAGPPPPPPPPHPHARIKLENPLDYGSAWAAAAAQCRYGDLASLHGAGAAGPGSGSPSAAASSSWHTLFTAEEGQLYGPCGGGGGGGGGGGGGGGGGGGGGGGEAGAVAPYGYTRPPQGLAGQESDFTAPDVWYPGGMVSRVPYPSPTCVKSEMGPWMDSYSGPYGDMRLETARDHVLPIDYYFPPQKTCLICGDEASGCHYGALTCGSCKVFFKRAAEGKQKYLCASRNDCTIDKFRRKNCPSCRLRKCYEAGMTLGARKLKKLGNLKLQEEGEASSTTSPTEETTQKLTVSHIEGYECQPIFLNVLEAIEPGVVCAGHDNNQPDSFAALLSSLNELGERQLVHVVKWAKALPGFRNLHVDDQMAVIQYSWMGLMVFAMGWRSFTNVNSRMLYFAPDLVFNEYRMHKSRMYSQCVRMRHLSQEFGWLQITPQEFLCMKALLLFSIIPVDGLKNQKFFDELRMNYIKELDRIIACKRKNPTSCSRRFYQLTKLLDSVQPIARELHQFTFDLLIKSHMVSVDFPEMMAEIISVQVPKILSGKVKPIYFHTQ
compound,measurement,setting,value
C/C=C(\CC)C(=O)NC(N)=O,Potency,[1],inactive
same,Potency,[2],inactive
same,Potency,[3],inactive
O=c1ccc2cc(O[C@@H]3O[C@H](CO)[C@@H](O)[C@H](O)[C@H]3O)c(O)cc2o1,Potency,[1],7.17 µM (active)
same,Potency,[4],9.1 µM (active)
same,Potency,[5],inactive
CN1[C@H]2CC[C@@H]1[C@@H](C(=O)O)[C@@H](OC(=O)c1ccccc1)C2,Potency,[3],inactive
O=C(OCCN1CCCCC1)C(O)(c1ccccc1)c1ccccc1,Potency,[3],inactive
CC1(C)[C@H](C=C(Cl)Cl)[C@H]1C(=O)OCc1c(F)c(F)cc(F)c1F,Potency,[2],inactive
same,Potency,[3],inactive
C[C@]12CC[C@H]3[C@@H](CCC4=C(Cl)C(=O)CC[C@@]43C)[C@@H]1CC[C@@H]2O,Potency,[1],inactive
same,Potency,[6],inactive
same,Potency,[4],0.003 µM (active)
same,Potency,[5],inactive
O[C@H]1[C@H]2[C@H](O)CCCN2C[C@H]1O,Potency,[2],inactive
same,Potency,[3],inactive
CCCSc1cc(OC)c(CCN)cc1OC,Potency,[1],32.5 µM (active)
same,Potency,[2],inactive
same,Potency,[6],6.55 µM (active)
same,Potency,[5],inactive
same,Potency,[3],inactive
C[C@@H]1[C@@H]2Cc3ccc(O)cc3[C@@]1(C)CCN2CC1CC1,Potency,[1],inactive
same,Potency,[2],inactive
same,Potency,[6],inactive
same,Potency,[4],inactive
same,Potency,[5],inactive
NC1=NC(=O)N2CC12 (centres undefined),Potency,[3],inactive
CC(=O)[C@@]1(O)CC[C@H]2[C@@H]3CCC4=CC(=O)CC[C@]4(C)C3(F)[C@@H](O)C[C@@]21C (some centres undefined),Potency,[1],inactive
Cc1ccccc1-n1c(C)nc2ccccc2c1=O,Potency,[2],inactive
same,Potency,[3],inactive
Cc1nnc2n1-c1ccc(Cl)cc1C(c1ccccc1)=NC2,Potency,[1],inactive
same,Potency,[2],6.01 µM (active)
same,Potency,[3],21.3 µM [inconclusive] (active)
COc1cc([C@@H]2c3cc4c(cc3[C@@H](O)[C@H]3COC(=O)[C@H]23)OCO4)cc(OC)c1O,Potency,[1],0.168 µM (active)
same,Potency,[3],inactive
Oc1cccc[c]1[Hg][Cl],Potency,[6],6.74 µM (active)
same,Potency,[5],4.22 µM (active)
CC[C@H]1[C@@H]2C[C@H]3[C@@H]4N(C)c5ccccc5[C@]45C[C@@H](C2[C@H]5O)N3[C@@H]1O (some centres undefined),Potency,[1],inactive
same,Potency,[2],inactive
same,Potency,[3],inactive
COC(=O)[C@H]1[C@@H](OC(=O)c2ccccc2)C[C@@H]2CC[C@H]1N2C,Potency,[1],inactive
same,Potency,[6],inactive
same,Potency,[4],inactive
same,Potency,[5],inactive
same,Potency,[3],inactive
C=C[C@H]1CN2CC[C@H]1C[C@H]2[C@H](OC(=O)OCC)c1ccnc2ccc(OC)cc12,Potency,[1],inactive
same,Potency,[2],inactive
CN[C@]1(c2ccccc2Cl)CCCCC1=O,Potency,[1],inactive
same,Potency,[2],inactive
same,Potency,[3],inactive
CCc1cc(OC)c(C[C@@H](C)N)cc1OC,Potency,[1],inactive
same,Potency,[2],inactive
Clc1ccc(C(Cn2ccnc2)OCc2csc3c(Cl)cccc23)c(Cl)c1 (centres undefined),Potency,[2],inactive
same,Potency,[7],inactive
CCC1(c2ccccc2)C(=O)NC(=O)N(C)C1=O (centres undefined),Potency,[2],inactive
CCCC(C)(COC(N)=O)COC(=O)NC1CC1 (centres undefined),Potency,[2],inactive
same,Potency,[3],inactive
C[C@]12CC[C@@H]3c4ccc(OC(=O)N(CCCl)CCCl)cc4CC[C@H]3[C@@H]1CC[C@@H]2OP(=O)(O)O,Potency,[1],7.5 µM (active) and 29.8 µM (active)
same,Potency,[2],inactive
same,Potency,[6],10.7 µM (active) and 19 µM (active)
same,Potency,[5],inactive
N#CC(C#N)=Cc1cc(O)c(O)c(O)c1,Potency,[1],inactive
same,Potency,[5],inactive
c1ccc2c(c1)Sc1ccccc1N2C[C@@H]1CN2CCC1CC2,Potency,[1],inactive
same,Potency,[2],inactive
CCCCNC(C)(C)[P+](=O)O,Potency,[6],inactive
same,Potency,[4],inactive
same,Potency,[5],inactive
same,Potency,[3],inactive
CCCC(=O)OC(C(Cl)(Cl)Cl)P(=O)(OC)OC (centres undefined),Potency,[6],inactive
same,Potency,[4],inactive
same,Potency,[7],33.5 µM (active)
same,Potency,[5],inactive
same,Potency,[3],inactive
O=C(O)CCCO,Potency,[1],inactive
same,Potency,[2],inactive
same,Potency,[6],inactive
same,Potency,[4],inactive
same,Potency,[7],inactive
same,Potency,[5],inactive
C=CCC1([C@@H](C)CCC)C(=O)NC(=O)NC1=O,Potency,[1],inactive
same,Potency,[2],inactive
same,Potency,[3],inactive
CN1C(=O)CC(=O)N(c2ccccc2)c2cc(Cl)ccc21,Potency,[1],inactive
same,Potency,[2],inactive
same,Potency,[3],inactive
O=C1CN=C(c2ccccc2)c2cc(Cl)ccc2N1,Potency,[1],inactive
same,Potency,[2],23.9 µM (active)
same,Potency,[3],inactive
Clc1ccc2c(c1)C(c1ccccc1)=NCc1nncn1-2,Potency,[2],inactive
same,Potency,[4],inactive
same,Potency,[5],inactive
same,Potency,[3],inactive
O=C(NC(=O)c1c(F)cccc1F)Nc1ccc(Cl)c(Oc2ncc(C(F)(F)F)cc2Cl)c1,Potency,[3],inactive
